Bioassay records deposited in PubChem by National Center for Advancing Translational Sciences (NCATS).
ELG1 genotoxic: inducers of genotoxicity in HEK293T ELG1-luciferase cells; 330,000 tested, 1.3% active; Potency, µM (titrated, usually from 46 µM), for the others: at the top dose activity change, positive = activation, actives largely listed as activators; HEK293T ELG1-luciferase reporter, luminescence, 16 h; further: % of control where 0% means no effect; nearly all actives have a fitted effect of over 60% in size
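HEK293T cells expressing luciferase-tagged ELG1 were exposed to compound or DMSO vehicle for 16 hr at 37 °C and 5% CO2. Luciferase activity was then measured with ONE-Glo after 30 min at room temperature.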
Rab9 prom act: Rab9 promoter activation; 320,000 tested, 2.8% active; Huh7 Rab9 promoter-luciferase reporter, luminescence, 24 h; Potency, µM (series often up to 9.22 µM), without a hit: top-dose activation, negative = inhibition, usual class: activators; further: % of control where 0% means no effect; nearly all actives have a fitted effect of over 60% in size
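Cells were plated at 1500 per well in reduced-serum medium with 10% FBS and left 2 h. Compound in DMSO was then added for 24 h at 37 °C. Reporter signal was read by luminescence after 10 min with luciferase detection reagent.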
FLuc modulator: firefly luciferase modulation, counter-screen for miR-21 project; purified FLuc, Km substrates, luminescence inhibition; Potency, µM (titrated, usually from 57.5 µM), without a hit: at the highest dose activity change, negative = inhibition, actives largely listed as inhibitors; 360,000 tested, 6.9% active;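 further: plate controls were vehicle for no effect and reference inhibitor for full effect; nearly all actives have a fitted effect of over 55% in size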
Target sequence (P08659 whole entry, looked up): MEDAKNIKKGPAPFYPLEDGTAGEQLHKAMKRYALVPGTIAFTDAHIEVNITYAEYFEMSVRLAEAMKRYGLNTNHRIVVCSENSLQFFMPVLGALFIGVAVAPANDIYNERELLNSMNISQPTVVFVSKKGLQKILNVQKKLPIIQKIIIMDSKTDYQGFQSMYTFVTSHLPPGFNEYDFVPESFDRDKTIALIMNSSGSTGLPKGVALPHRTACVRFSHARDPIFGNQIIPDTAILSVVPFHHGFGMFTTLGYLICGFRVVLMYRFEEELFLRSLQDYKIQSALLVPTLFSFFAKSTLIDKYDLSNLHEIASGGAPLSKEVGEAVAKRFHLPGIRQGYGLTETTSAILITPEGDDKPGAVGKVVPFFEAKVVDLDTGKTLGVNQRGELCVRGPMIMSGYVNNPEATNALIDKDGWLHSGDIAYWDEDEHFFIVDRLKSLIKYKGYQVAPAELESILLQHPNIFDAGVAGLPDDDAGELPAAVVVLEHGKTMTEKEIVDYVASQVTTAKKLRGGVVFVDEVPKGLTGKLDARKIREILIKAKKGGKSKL
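Purified P. pyralis luciferase, 10 nM final, with Km-level 10 uM D-luciferin and 10 uM ATP in 50 mM Tris acetate pH 7.5, 10 mM Mg acetate, 0.01% Tween-20, 0.05% BSA; 6-point qHTS titration about 60 µM downward; luminescence read.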
NPC1 prom act: activators of NPC1 promoter | Huh7 NPC1 promoter luciferase reporter, 24 h | Potency, µM (top dose mostly 9.22 µM), without a hit: at the top dose activation, usual class: activators | 320,000 tested, 2.4% active; further: % of control where 0% means no effect; nearly all actives have a fitted effect of over 60% in size
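Cells: Huh7 expressing luciferase under the NPC1 promoter, 1500/well. Seeded 2 h, compound added, incubated 24 h at 37 °C. Luciferase reagent, 10 min ambient, then luminescence.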
SMN2 splice enh: enhancers of SMN2 splice variant expression; HEK293 SMN2-luciferase splicing reporter, luminescence, 30-36 h; Potency, µM (titrated, usually from 46.1 µM), for the others: at the highest dose activity change, positive = activation, hits mostly activators; 210,000 tested, 2.8% active; further: % of control where 0% means no effect; nearly all actives have a fitted effect of over 55% in size
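HEK293 cells carry an SMN2 […]–luciferase reporter in which exon 7 inclusion puts luciferase in frame. Cells were plated 10-12 h before compound addition, then incubated 30-36 h at 37C. ONE-Glo luminescence was read; sodium butyrate at 4.5 mM final served as control.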
The depositor's hits bear a star; u = inconclusive; x = not tested or not shown; [ ] = dose if it differs, or a comment. Hits are enriched below; roughly 7.5% of the tested compounds scored in any of these assays. The call rests on the fitted dose curve; in most records, active means well fitted curve in the direction sought with a large enough effect; inconclusive means small, poorly fitted or top-dose-only effect, or another doubt; inactive means no such curve, though single readings can be large; an effect the other way counts as inactive or inconclusive. Potency means the concentration at half of the fitted maximal effect.

SMILES	ELG1 genotoxic	Rab9 prom act	FLuc modulator	NPC1 prom act	SMN2 splice enh
O=C(Nc1nccs1)c1ncc(Cl)c(Cl)c1Cl	-14%	5%	13µM*	0%	x
COc1cccc(/C=N/Nc2snc(SC)c2C#N)c1O	3%	3%	4.8µM*	1%	-62%
CN(C(=O)CSc1nc2ccccc2o1)C1CCCCC1	u	2.8µM*	7.6µM*	2.2µM*	x
C/C(=N\NC(=O)CSc1nc(C)[nH]c1[N+](=O)[O-])c1ccc(F)cc1	-6%	u	15µM*	24%	x
CN1CCN(/C=N/c2sc3c(c2C#N)CCCCC3)CC1	u	2.2µM*	12µM*	2.5µM*	16µM*
CCOc1ccc2nc(SCC(=O)NCc3ccccc3)[nH]c2c1	-7%	-1%	-11%	0%	x
COC(=O)c1sc(N/N=C/c2ccc(C(C)C)cc2)nc1C	13%	u	19µM*	29%	x
Cc1ccccc1-n1nc(C(=O)c2cccs2)cc(-c2nc3ccccc3[nH]2)c1=N	-11%	-4%	2%	0%	-29%
O=C(Nc1nnc(-c2ccccc2F)s1)c1cccnc1	u	2µM*	9.5µM*	2.2µM*	u
O=C(N/N=C1/CC2CCC1C2)c1cc2ccccc2cc1O (configuration not stated)	-3%	4%	15µM*	16%	x
CCNS(=O)(=O)c1ccc(NC(=S)NCC2CCCO2)cc1 (configuration not stated)	1%	-1%	-2%	-1%	8%
C=CCn1c(SCC(=O)c2cc(C)n(Cc3cccs3)c2C)nnc1-c1ccncc1	-6%	-1%	19µM*	2%	-14%
Cc1nc(C)c(C(=O)N/N=C/c2ccco2)s1	2%	-1%	-8%	-5%	23%
O=C(CCc1nc2ccccc2c(=O)[nH]1)N1CCN(c2ccc(F)cc2)CC1	-7%	-12%	0%	-1%	-24%
O=[N+]([O-])c1ccc(Cl)c(-c2ccc(/C=N/c3c(-c4ccco4)nc4ccccn34)o2)c1	2%	u	-19%	19%	22%
COc1ccccc1CCN1CCCC(CN(C)C(=O)c2ccoc2)C1 (configuration not stated)	-2%	-4%	2%	-3%	x
O=C(Nc1nnc(-c2cccnc2)s1)c1cccs1	u	29%	12µM*	u	x
Cc1nc(-c2cccc(Cl)c2)n[nH]1	8%	6%	-16%	3%	x
CCC(=O)Oc1ccc(C(=O)Nc2ccc3c(c2)OCO3)cc1	u	4.5µM*	5.4µM*	2.2µM*	16µM*
CC(=O)Nc1cccc(NC(=O)c2ccco2)c1	-1%	0%	-11%	0%	22%
Cc1cccc(C(=O)Nc2sc(C)c(-c3ccccc3)c2C#N)c1	u	1.6µM*	4.3µM*	2.8µM*	u
CCN(CC)CCCNC(=S)N1CCN(c2nc(-c3ccccc3)cs2)CC1	3%	-5%	-2%	-5%	x
Cc1nn(-c2ccccc2)c(Cl)c1/C=N/NC(=O)c1ccn[nH]1	8.2µM*	1.1µM*	0.76µM*	0.22µM*	x
CCCCOc1c(Cl)cc(C(=O)N(Cc2ccc(C)o2)C2CCS(=O)(=O)C2)cc1Cl (configuration not stated)	x	x	-7%	x	-32%
c1ccc(Oc2cccc(OCCCCSc3ncccn3)c2)cc1	-1%	-1%	-10%	-3%	4%
SMILES	ELG1 genotoxic	Rab9 prom act	FLuc modulator	NPC1 prom act	SMN2 splice enh
CCCC(=O)N(CCN1CCOCC1)c1nc2cc(C)c(C)cc2s1	u	2.2µM*	-12%	2.5µM*	x
Cc1ccn2c(-c3n[nH]c(=S)n3C)c(C)nc2c1	0%	-2%	-2%	-4%	-36%
CCCCSCCCNC(=O)c1cn(C)c2ccc(S(=O)(=O)N3CCCCCC3)cc2c1=O	x	x	-2%	x	9%
O=c1cc(-c2ccccc2)nc2n1Cc1ccccc1-2	13%	0%	u	2%	-24%
Cc1cc(C)c(C(=O)C(C)OC(=O)c2ccccn2)cc1C (configuration not stated)	-2%	9%	5%	2%	x
Cc1cc(OCC(=O)N2CCOCC2)ccc1[N+](=O)[O-]	u	2.8µM*	24µM*	3.2µM*	x
Brc1ccc(N/N=C(/N=Nc2nn[nH]n2)c2ccccc2)cc1	-2%	-41%	19µM*	-31%	-117%
COc1ccccc1CCCNC(=O)C1CCC(=O)N(Cc2ccccc2F)C1 (configuration not stated)	u	4µM*	21µM*	2.8µM*	x
C/C(=N\NC(=O)c1cccs1)c1ccc2ccccc2c1	9%	u	-16%	u	x
NC(=O)c1c(NC(=O)c2ccc([N+](=O)[O-])o2)sc2c1CCCC2	1%	11%	-15%	15%	x
CCN(CC)C(=O)C1CCCN(c2ncnc3c2cnn3-c2ccc(Cl)cc2)C1 (configuration not stated)	-10%	-5%	17µM*	-8%	x
CCCOc1ccc(-c2nc(N3CCC(C)CC3)c3ccccc3n2)cc1	x	x	-5%	x	-10%
COc1ccc(-n2nc([N+](=O)[O-])c(=NCc3ccc4c(c3)OCO4)n2O)cc1	u	u	u	2.2µM*	u
CCOC(=O)N1CCN(C(=O)CNC(=O)c2nn(-c3ccc(OC)cc3)c(=O)c3ccccc23)CC1	0%	u	3.8µM*	6%	25%
O=C(NCC1CCCO1)c1ccccc1NS(=O)(=O)c1ccc(F)cc1 (configuration not stated)	1%	7%	2%	-1%	x
C/C(=N\Nc1nc2ccccc2[nH]1)c1ccccn1	2.5µM*	29%	0.85µM*	u	x
CCOC(=O)c1cc(C(=O)OCC)cc(-n2cc(O)c(C(=O)OCC)n2)c1	0%	0%	-1%	0%	0%
CC(C)C(=O)Nc1cccc(-c2cn3ccccc3n2)c1	8%	17%	11µM*	12%	-5%[1.84 µM]
Cc1ccc(/C(N)=N/OC(=O)CCc2ccccc2)cc1	u	9%	15µM*	21%	x
Cc1ccc(N/C=C/C(=O)c2ccccc2)cc1Br	u	3.2µM*	0.6µM*	4µM*	x
O=C(Nc1nc2ccccc2s1)c1cc2c(s1)-c1ccccc1OC2	13µM*	u	-11%	26%	-13%
Clc1ccc(-c2ccc(CNCc3ccccn3)o2)cc1	4%	24%	15µM*	u	x
O=C(NCCN1CCCCC1)c1ccc(Cn2c(SCc3ccc(F)cc3)nc3cccnc32)cc1	x	x	8.5µM*	x	-7%
COc1ccc(-c2csc(Nc3cccnc3)n2)cc1OC	4%	28%	2.4µM*	15%	-13%
COc1ccc(-c2cc(C(=O)NCc3ccco3)c3ccccc3n2)cc1	0%	11%	6.7µM*	0%	x
Cc1ccc2nc(C)cc(N/N=C/c3cccnc3)c2c1	2%	-4%	0%	0%	x
Cc1ccc2c(CN3CCC(C)CC3)cc(=O)oc2c1	4.6µM*	1.8µM*	7.6µM*	3.5µM*	14µM*
COc1ccccc1OCC#CCNC1CCCCC1C (configuration not stated)	-6%	-11%	1%	-6%	-13%
